Bioassay records deposited in PubChem by Broad Institute.
The full list was thinned out, with hits kept by preference.
IDE exosite inh = exo-site inhibitors of human IDE, primary screen, biochemical, fluorescence anisotropy, probe displacement. z-score at 20 µM. purified IDE, FL-6b probe fluorescence polarization; hits give low values. 6.3% of 17,000 active;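 active = z-score of -3 or lower, meaning strong loss of probe binding signal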;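 note: His-tagged human IDE residues 42-1019 made in E. coli with 30 nM FL-6b probe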
Each line names hits and unclear results; the compound was inactive in the other large screens.

c1cncc(-c2ccc(C3[C@H]4CNC[C@@H]3N4CC3CC3)cc2)c1 (stereo partly drawn)	none
COc1cccc(-c2ccc([C@@H]3[C@@H](CO)N4CCCCN(C(=O)Cc5ccncc5)C[C@@H]34)cc2)c1	none
COc1cccc(CN2CC3(C2)[C@H](c2ccccc2)[C@H](CO)N3C(=O)Cc2ccccc2)c1	none
O=C(Cc1cccnc1)N1CCCCN2[C@H](CO)[C@@H](c3ccc(/C=C/c4ccccc4)cc3)[C@H]2C1	IDE exosite inh -9.36
COc1ccc(C#Cc2ccc([C@@H]3[C@@H](CO)N4CCCCN(C(=O)Cc5cccnc5)C[C@H]34)cc2)cc1	none
COc1ccc(-c2ccc([C@@H]3[C@H](CO)N4CCCCN(C(=O)Cc5ccccc5)C[C@@H]34)cc2)cc1	IDE exosite inh -3.14
COc1cccc(-c2ccc([C@H]3[C@@H](CO)N4CCCCN(C(=O)Cc5ccncc5)C[C@@H]34)cc2)c1	none
O=C(Cc1ccccc1)N1CCCCN2[C@H](CO)[C@@H](c3ccc(C#Cc4ccccc4)cc3)[C@H]2C1	none
O=C(Cc1ccccn1)N1CCCCN2[C@@H](CO)[C@@H](c3ccc(Br)cc3)[C@@H]2C1	none
N#Cc1cccc(-c2ccc([C@@H]3[C@@H](CO)N4CCCCN(C(=O)Cc5ccccc5)C[C@H]34)cc2)c1	none
O=C(Cc1ccncc1)N1CCCCN2[C@H](CO)[C@@H](c3ccc(C#Cc4ccccc4F)cc3)[C@H]2C1	none
O=C([C@H]1N[C@H]2c3cccc(=O)n3C[C@H]2[C@@H]1CO)N1CCCCC1	none
O=C(Cc1ccccn1)N1CCCCN2[C@H](CO)[C@H](c3ccc(C#Cc4ccccc4)cc3)[C@H]2C1	IDE exosite inh -9.51
COc1ccc(-c2ccc([C@H]3[C@H](CO)N4CCCCN(C(=O)Cc5ccccc5)C[C@@H]34)cc2)cc1	none
C/C=C/c1ccc([C@@H]2[C@@H](CO)N3CCCCN(C(=O)Cc4cccnc4)C[C@@H]23)cc1	none
O=C(Cc1ccccn1)N1CCCCN2[C@H](CO)[C@@H](c3ccc(C#Cc4ccccc4)cc3)[C@H]2C1	none
C/C=C/c1ccc([C@H]2[C@@H](CO)N3CCCCN(C(=O)Cc4ccncc4)C[C@H]23)cc1	none
O=C(Cc1ccncc1)N1CCCCN2[C@H](CO)[C@H](c3ccc(C#Cc4ccccc4F)cc3)[C@H]2C1	IDE exosite inh -4.15
COc1cccc(-c2ccc([C@H]3[C@@H](CO)N4CCCCN(C(=O)Cc5ccncc5)C[C@H]34)cc2)c1	none
C/C=C/c1ccc(C2[C@@H]3CN(C(=O)c4cnccn4)C[C@H]2N3)cc1 (stereo partly drawn)	none
O=C(Cc1ccccc1)N1CCCCN2[C@@H](CO)[C@H](c3ccc(C#CC4(O)CCCC4)cc3)[C@@H]2C1	none
O=C(Cc1ccccc1)N1CCCCN2[C@H](CO)[C@@H](c3ccc(C#Cc4ccccc4)cc3)[C@@H]2C1	none
COc1ccc(-c2ccc([C@H]3[C@@H](CO)N4CCCCN(C(=O)Cc5ccccc5)C[C@@H]34)cc2)cc1	none
O=C(Cc1ccncc1)N1CCCCN2[C@H](C1)[C@@H](c1ccc(C#CC3(O)CCCC3)cc1)[C@@H]2CO	none
C/C=C/c1ccc([C@@H]2[C@H](CO)N3CCCCN(C(=O)Cc4cccnc4)C[C@@H]23)cc1	none
O=C(Cc1cccnc1)N1CCCCN2[C@H](CO)[C@@H](c3ccc(/C=C/c4ccccc4)cc3)[C@@H]2C1	IDE exosite inh -8.82
O=C(Cc1ccccc1)N1CCCCN2[C@H](CO)[C@H](c3ccc(C#CC4(O)CCCC4)cc3)[C@@H]2C1	none
COc1ccc(C#Cc2ccc([C@@H]3[C@H](CO)N4CCCCN(C(=O)Cc5cccnc5)C[C@@H]34)cc2)cc1	none
N#Cc1ccc(-c2ccc([C@@H]3[C@H]4CN(C(=O)Cc5ccccc5)CCCCN4[C@H]3CO)cc2)cc1	none
O=C(Cc1cccnc1)N1CCCCN2[C@H](CO)[C@@H](c3ccc(C#CC4CCCC4)cc3)[C@@H]2C1	none
O=C(Cc1ccccn1)N1CCCCN2[C@H](CO)[C@@H](c3ccc(C#Cc4ccccc4)cc3)[C@@H]2C1	IDE exosite inh -4.94
C/C=C/c1ccc(C2[C@@H]3CN(C(=O)C4CCOCC4)C[C@H]2N3)cc1 (stereo partly drawn)	none
O=C(Cc1ccncc1)N1CCCCN2[C@@H](CO)[C@@H](c3ccc(C#Cc4ccccc4F)cc3)[C@@H]2C1	IDE exosite inh -5.42
O=C(Cc1cccnc1)N1CCCCN2[C@H](CO)[C@H](c3ccc(/C=C/c4ccccc4)cc3)[C@H]2C1	IDE exosite inh -11.4
N#Cc1cccc(-c2ccc([C@@H]3[C@@H](CO)N4CCCCN(C(=O)Cc5ccccc5)C[C@@H]34)cc2)c1	none
N#Cc1cccc(-c2ccc([C@H]3[C@H]4CN(C(=O)Cc5cccnc5)CCCCN4[C@H]3CO)cc2)c1	none
COc1cccc(-c2ccc([C@@H]3[C@H](CO)N4CCCCN(C(=O)Cc5ccncc5)C[C@@H]34)cc2)c1	IDE exosite inh -3.86
COc1ccc(C#Cc2ccc([C@@H]3[C@H](CO)N4CCCCN(C(=O)Cc5ccncc5)C[C@@H]34)cc2)cc1	none
